# Results: PubChem BioAssay
# Unmarked numbers belong to inactive results. Some of the results follow. Activity calls are given as the source filed them.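 The calls were made as follows, unless noted: active = mean inhibition above 46.68%, the untreated control wells mean plus 3 SD; inactive = the rest.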
# Columns and labels:
# [1] = biological target: Nuclear receptor coactivator 3 (Homo sapiens) (UniProt Q9Y6Q9); experiment: SRC3 coactivator transcriptional activity inhibitors, confirmation, cell-based, luminescence, quadruplicate (AID 588792;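 active = mean inhibition over 43.08%, the solvent-only control mean plus 3 SD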;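 also: 0% = DMSO treated cells and 100% = gossypol at 36 µM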); settings: HEK293 GAL4-SRC3 luciferase reporter, at 3.6 µM, hits give high values
# [2] = tested on: transactivating tegument protein VP16 (Human herpesvirus 1), Gal4-VP16 luciferase reporter; experiment: VP16 transactivation inhibitors, counter-screen for SRC3 inhibitor project, cell-based, luminescence, high throughput (AID 588794; in the data active = inhibition above about 30%); settings: mammalian cells, VP16-driven luciferase reporter luminescence; at 3.6 µM; hits give high values
# [3] = biological target: Nuclear receptor coactivator 1 (Homo sapiens) (UniProt Q15788); experiment: SRC1 coactivator transcriptional activity inhibitors, confirmation, cell-based, luminescence, quadruplicate (AID 588820); settings: HEK293 GAL4-SRC1 luciferase reporter, at 3.6 µM, hits give high values;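 also: 0% = DMSO wells and 100% = gossypol 36 µM treated wells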
# [4] = VP16 transactivation inhibitors, counter-screen for SRC1 inhibitor project, cell-based, luminescence, high throughput (AID 588824; in the data active = inhibition above about 25%); settings: cell-based VP16 transactivation luciferase luminescence; at 3.6 µM; hits give high values
# [5] = StAR promoter reporter inhibitors, counter-screen for LRH-1 inverse agonist project, cell-based, luminescence, high throughput (AID 651611; in the data active = inhibition above about 28%); settings: StAR promoter luciferase reporter counterscreen, at 3.6 µM, hits give high values
# [6] = biological target: Nuclear receptor subfamily 5 group A member 2 (Homo sapiens) (UniProt O00482); experiment: LRH-1 (NR5A2) inverse agonists, retest, confirmation, cell-based, luminescence (AID 651613; in the data active = inhibition above about 42%;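 also: HEK293T cells co-transfected with LRH-1 and StAR promoter luciferase reporter; 0% = vehicle wells and 100% = parental cells lacking receptor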); settings: cell-based LRH-1 luciferase reporter, inverse agonism; at 3.6 µM; hits give high values
# [7] = biological target: Steroidogenic factor 1 (Homo sapiens) (UniProt Q13285); experiment: SF1 (NR5A1) inverse agonists, counter-screen for LRH-1 inverse agonist project, cell-based, luminescence, high throughput (AID 651614; in the data active = inhibition above about 44%;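 also: cells cotransfected with StAR promoter reporter and SF1 expression vector; 0% = vehicle on cells with receptor and 100% = vehicle on cells lacking receptor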); settings: cell-based SF1 luciferase reporter, at 3.6 µM, hits give high values
# [8] = VP16 transactivation reporter inhibitors, counter-screen for LRH-1 inverse agonist project, cell-based, luminescence, high throughput (AID 651615; in the data active = inhibition above about 33%); settings: Gal4-VP16 luciferase reporter cells, at 3.6 µM, hits give high values
# [9] = biological target: Photoreceptor-specific nuclear receptor (Homo sapiens) (UniProt Q9Y5X4); experiment: NR2E3 agonist confirmation in cells, cell-based, luminescence, CHO-S two-hybrid (AID 624378;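 active = average inhibition above a cutoff equal to the mean inhibition of all tested compounds plus one SD, cut at about 70% in these data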;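 also: 0% = DMSO in NR2E3 cells and 100% = DMSO in cells lacking NR2E3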); settings: CHO-S mammalian two-hybrid NR2E3-NCOR, luciferase luminescence; at 3.98 µM; hits give high values
# [10] = GAL4-VP16 reporter modulators, confirmation, counter-screen for NR2E3 agonist project, cell-based, luminescence, CHO-S, high throughput (AID 624379;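 active = mean inhibition above a cutoff equal to the average over all tested compounds plus one standard deviation, cut at about 70% in these data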;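 also: 0% = DMSO with VP16-transfected cells and 100% = DMSO with cells lacking VP16; higher means less reporter light so more repression of VP16 activity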); settings: CHO-S GAL4-VP16 luciferase reporter, at 3.98 µM, hits give high values
# [11] = tested on: transactivating tegument protein VP16 (Human herpesvirus 1); experiment: VP16 transactivation reporter inhibitors, counter-screen for SRC2 inhibitor project, cell-based, luminescence, single concentration (AID 652007; in the data active = inhibition above about 36%); settings: cell-based VP16 transactivation luciferase reporter, at 8.9 µM, hits give high values
# [12] = biological target: Nuclear receptor coactivator 2 (Homo sapiens) (UniProt Q15596); experiment: SRC2 coactivator transcriptional activity inhibitors, confirmation, cell-based, luminescence, HEK293, triplicate (AID 652008;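 active = mean inhibition above 46.5%, the solvent-only control mean plus 3 SD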;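 also: 0% = DMSO-treated cells and 100% = Gossypol at 36 µM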); settings: HEK293 GAL4-SRC2 luciferase reporter, at 8.9 µM, hits give high values
# [13] = Gal4-VP16 luciferase reporter inhibitors, counter-screen for COUP-TFII antagonist project, cell-based, luminescence, HEK293 (AID 687007; in the data active = inhibition above about 13%); settings: at 8.5 µM, hits give high values
# [14] = biological target: COUP transcription factor 2 (Homo sapiens) (UniProt P24468); experiment: NR2F2 transcriptional activity inhibitors, confirmation, cell-based, luciferase reporter, HEK293, triplicate (AID 687008;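 active = mean inhibition over three repeats above a set limit taken from the earlier primary screen, cut at about 38% in these data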;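 also: 100% = cells given the luciferase reporter alone without the COUP-TF2 vector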); settings: HEK293 NGFI-A luciferase reporter, luminescence; at 8.5 µM; hits give high values
# Chain of COUP transcription factor 2 (Homo sapiens) (P24468 whole entry, looked up): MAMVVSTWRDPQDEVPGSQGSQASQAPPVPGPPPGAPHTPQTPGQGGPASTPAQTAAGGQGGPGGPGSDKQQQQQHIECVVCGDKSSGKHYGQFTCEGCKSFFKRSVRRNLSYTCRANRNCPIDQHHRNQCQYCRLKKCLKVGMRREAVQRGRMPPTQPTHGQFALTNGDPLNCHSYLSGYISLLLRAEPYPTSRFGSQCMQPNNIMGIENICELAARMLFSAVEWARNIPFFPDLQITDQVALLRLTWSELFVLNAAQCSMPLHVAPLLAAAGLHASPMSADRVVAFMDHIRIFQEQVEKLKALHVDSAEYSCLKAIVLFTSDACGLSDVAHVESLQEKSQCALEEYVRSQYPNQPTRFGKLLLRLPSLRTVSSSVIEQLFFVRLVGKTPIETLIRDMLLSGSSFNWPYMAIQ
# Chain of Steroidogenic factor 1 (Homo sapiens) (Q13285 whole entry, looked up, the tested form may be a part): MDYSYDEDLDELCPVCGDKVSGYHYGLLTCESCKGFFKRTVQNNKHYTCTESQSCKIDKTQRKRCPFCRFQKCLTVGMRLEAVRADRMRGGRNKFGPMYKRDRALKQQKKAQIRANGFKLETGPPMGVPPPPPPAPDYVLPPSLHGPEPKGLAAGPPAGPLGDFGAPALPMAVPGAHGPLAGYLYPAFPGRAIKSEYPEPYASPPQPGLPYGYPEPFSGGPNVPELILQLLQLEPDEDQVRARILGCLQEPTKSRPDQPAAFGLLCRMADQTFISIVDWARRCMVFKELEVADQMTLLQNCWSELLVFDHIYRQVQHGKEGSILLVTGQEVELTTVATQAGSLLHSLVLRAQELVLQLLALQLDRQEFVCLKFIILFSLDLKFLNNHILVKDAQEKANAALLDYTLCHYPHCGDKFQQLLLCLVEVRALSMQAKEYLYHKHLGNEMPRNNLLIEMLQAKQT
# Chain of Nuclear receptor coactivator 1 (Homo sapiens) (Q15788 whole entry, looked up, the tested form may be a part): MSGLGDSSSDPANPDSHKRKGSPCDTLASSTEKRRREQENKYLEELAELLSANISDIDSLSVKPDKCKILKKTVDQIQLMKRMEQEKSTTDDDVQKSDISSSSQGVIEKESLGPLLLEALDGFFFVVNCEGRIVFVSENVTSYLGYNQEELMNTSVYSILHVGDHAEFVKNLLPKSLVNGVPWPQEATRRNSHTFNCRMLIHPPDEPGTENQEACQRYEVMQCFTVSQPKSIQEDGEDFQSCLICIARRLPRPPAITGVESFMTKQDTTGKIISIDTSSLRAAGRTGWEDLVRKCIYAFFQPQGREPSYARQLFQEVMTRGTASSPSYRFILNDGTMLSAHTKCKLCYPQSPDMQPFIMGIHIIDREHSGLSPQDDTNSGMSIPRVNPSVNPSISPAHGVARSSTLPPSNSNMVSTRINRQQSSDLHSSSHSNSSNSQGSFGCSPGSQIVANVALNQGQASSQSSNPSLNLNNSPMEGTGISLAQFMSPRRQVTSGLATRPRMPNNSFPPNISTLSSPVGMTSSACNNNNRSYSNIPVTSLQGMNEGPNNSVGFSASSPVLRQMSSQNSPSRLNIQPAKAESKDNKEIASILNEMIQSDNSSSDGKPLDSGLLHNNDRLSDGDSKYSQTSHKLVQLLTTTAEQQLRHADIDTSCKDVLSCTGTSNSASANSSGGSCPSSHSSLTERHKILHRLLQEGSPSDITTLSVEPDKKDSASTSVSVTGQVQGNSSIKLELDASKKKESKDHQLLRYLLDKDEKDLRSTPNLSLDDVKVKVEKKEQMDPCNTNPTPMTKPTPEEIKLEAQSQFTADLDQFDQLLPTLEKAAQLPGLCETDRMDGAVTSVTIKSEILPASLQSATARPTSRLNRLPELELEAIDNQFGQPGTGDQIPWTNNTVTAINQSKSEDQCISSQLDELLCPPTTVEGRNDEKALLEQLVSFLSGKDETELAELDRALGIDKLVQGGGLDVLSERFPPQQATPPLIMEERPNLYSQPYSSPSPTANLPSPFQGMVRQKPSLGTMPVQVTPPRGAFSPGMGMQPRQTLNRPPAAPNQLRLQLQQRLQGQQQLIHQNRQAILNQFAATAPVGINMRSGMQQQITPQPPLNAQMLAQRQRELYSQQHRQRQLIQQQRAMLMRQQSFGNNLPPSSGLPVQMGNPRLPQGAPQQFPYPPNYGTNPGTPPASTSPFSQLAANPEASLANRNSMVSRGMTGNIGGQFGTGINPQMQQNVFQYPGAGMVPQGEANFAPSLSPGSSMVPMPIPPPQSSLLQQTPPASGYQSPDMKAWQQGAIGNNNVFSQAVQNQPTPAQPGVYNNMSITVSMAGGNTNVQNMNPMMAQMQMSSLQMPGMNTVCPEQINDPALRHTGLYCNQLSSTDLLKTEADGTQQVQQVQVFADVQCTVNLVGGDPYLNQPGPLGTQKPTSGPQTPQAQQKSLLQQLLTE
# Chain of Nuclear receptor coactivator 3 (Homo sapiens) (Q9Y6Q9 whole entry, looked up, the tested form may be a part): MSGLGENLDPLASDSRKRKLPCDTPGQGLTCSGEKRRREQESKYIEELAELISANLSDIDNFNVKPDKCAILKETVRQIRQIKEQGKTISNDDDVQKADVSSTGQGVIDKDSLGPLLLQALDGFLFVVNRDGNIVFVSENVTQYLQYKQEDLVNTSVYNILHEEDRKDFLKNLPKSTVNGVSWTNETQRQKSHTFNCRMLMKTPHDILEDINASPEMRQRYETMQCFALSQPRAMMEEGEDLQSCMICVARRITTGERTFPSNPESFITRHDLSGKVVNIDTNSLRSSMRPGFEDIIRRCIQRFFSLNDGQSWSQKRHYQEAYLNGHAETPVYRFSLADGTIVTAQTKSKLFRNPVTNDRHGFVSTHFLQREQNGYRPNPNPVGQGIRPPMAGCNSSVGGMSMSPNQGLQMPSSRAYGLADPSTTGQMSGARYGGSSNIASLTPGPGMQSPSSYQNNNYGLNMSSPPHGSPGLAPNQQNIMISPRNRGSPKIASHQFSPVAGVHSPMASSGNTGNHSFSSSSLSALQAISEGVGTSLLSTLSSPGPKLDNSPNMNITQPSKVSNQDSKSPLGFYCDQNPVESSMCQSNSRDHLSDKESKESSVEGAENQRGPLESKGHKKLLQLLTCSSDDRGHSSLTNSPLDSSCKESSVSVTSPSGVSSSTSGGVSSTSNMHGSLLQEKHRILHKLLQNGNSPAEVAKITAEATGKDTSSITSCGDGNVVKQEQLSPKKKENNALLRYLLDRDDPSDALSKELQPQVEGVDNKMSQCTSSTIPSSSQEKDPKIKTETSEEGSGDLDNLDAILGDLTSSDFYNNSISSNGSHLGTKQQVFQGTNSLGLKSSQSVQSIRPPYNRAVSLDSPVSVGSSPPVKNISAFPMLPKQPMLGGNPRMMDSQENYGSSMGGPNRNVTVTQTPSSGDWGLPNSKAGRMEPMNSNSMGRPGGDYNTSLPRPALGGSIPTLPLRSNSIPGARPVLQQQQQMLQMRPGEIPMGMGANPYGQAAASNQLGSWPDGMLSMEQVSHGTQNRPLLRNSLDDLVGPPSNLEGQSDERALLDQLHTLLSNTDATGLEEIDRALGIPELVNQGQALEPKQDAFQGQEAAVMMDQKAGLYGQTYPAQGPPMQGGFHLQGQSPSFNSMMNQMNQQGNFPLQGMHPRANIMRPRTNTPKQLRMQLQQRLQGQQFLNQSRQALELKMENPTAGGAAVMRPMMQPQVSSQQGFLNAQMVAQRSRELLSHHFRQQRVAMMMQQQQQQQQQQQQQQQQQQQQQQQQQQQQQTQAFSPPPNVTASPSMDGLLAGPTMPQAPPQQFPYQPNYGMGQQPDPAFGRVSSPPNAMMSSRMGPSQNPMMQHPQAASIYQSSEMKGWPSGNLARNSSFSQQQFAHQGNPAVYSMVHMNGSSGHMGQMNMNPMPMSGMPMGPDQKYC
# Chain of Nuclear receptor subfamily 5 group A member 2 (Homo sapiens) (O00482 whole entry, looked up): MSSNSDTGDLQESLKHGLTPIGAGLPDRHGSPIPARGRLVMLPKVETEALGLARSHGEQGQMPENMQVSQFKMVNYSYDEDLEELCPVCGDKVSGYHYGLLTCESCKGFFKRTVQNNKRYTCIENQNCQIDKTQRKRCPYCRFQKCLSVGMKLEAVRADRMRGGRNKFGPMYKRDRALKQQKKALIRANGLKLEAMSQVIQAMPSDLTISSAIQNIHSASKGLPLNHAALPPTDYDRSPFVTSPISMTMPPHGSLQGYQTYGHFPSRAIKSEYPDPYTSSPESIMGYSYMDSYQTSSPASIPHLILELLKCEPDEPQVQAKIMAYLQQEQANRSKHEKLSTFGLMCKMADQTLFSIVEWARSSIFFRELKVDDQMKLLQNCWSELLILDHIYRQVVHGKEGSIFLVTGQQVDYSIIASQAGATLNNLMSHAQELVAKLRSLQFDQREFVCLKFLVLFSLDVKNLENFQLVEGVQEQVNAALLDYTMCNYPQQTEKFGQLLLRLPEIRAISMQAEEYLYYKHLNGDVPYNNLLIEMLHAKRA
# Chain of Photoreceptor-specific nuclear receptor (Homo sapiens) (Q9Y5X4 whole entry, looked up, the tested form may be a part): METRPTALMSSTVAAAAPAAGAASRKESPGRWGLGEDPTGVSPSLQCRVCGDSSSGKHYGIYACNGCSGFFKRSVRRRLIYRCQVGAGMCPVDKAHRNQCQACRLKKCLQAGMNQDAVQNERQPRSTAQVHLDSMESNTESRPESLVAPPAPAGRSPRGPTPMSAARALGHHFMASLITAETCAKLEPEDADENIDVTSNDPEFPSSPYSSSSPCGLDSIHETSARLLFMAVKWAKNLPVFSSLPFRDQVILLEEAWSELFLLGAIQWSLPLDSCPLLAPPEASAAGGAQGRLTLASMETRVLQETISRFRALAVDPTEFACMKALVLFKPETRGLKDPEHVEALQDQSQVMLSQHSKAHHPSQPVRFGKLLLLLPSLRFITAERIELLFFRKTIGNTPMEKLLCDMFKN
Structure (SMILES),inhibition [1],inhibition [2],inhibition [3],inhibition [4],inhibition [5],inhibition [6],inhibition [7],inhibition [8],inhibition [9],inhibition [10],inhibition [11],inhibition [12],inhibition [13],inhibition [14]
CCn1cc(/C=C/c2cc[n+](C)cc2)c2ccccc21,21.5%,38.4% (active),3.02%,47.3% (active),40.5% (active),65.9% (active),66.8% (active),57.1% (active),–,–,–,–,–,–
CC(=O)N1CCCc2cc(S(=O)(=O)N3CCCC(C(=O)N4CCN(c5cccc(Cl)c5)CC4)C3)ccc21 (stereo not given),26.4%,31.5% (active),7.87%,35.6% (active),–,–,–,–,93% (active),70.2%,14.8%,26.6%,4.48%,60.1% (active)
COc1cccc(/C=N/Nc2ncnc3scc(-c4ccccc4)c23)c1O,83.3% (active),70.3% (active),76.8% (active),65.2% (active),89.1% (active),103% (active),89.4% (active),65.1% (active),–,–,–,–,–,–
CCCC(=O)NC(c1ccccc1Cl)c1ccc2cccnc2c1O (stereo not given),55.3% (active),47.8% (active),35.6%,53.4% (active),82.7% (active),99.2% (active),90.3% (active),83.2% (active),–,–,–,–,–,–
COc1ccc2cc3cc(C(=O)Nc4cc(OC)c(OC)c(OC)c4)oc3nc2c1,37.1%,33.5% (active),9.93%,46.1% (active),71% (active),55.1% (active),74.7% (active),56.5% (active),–,–,–,–,–,–
CC(=O)NC(c1ccc2ccccc2c1)c1ccc2cccnc2c1O (stereo not given),81.5% (active),79.2% (active),70.4% (active),74.3% (active),86.3% (active),104% (active),87.6% (active),79.9% (active),–,–,–,–,–,–
